Screening results deposited in PubChem BioAssay by several laboratories.
Mdm2-MdmX inh: disrupts the human Mdm2-MdmX interaction; O15151+Q00987; SaOS-2 split-luciferase Mdm2/MdmX complementation, luminescence; inhibition, % at 8 µM; hit rate 3% among 330,000; AID 485346;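 active = inhibition of at least 50% at 8 µM in the primary screen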
Target sequence (O15151 whole entry, looked up): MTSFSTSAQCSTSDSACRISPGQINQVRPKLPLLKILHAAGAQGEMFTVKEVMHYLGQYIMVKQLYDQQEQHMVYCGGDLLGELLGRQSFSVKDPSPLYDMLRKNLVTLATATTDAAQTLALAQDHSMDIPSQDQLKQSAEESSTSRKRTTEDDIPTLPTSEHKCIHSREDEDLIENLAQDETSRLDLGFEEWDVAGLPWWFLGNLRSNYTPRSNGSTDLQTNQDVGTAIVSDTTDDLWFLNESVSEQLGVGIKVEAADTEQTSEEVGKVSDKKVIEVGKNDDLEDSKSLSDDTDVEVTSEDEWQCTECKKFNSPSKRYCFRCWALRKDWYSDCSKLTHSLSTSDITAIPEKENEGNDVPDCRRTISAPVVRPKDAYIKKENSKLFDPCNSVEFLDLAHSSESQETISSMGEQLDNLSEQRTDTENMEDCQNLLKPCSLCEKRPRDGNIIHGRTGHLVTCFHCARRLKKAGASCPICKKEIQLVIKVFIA
Target sequence (Q00987 whole entry, looked up): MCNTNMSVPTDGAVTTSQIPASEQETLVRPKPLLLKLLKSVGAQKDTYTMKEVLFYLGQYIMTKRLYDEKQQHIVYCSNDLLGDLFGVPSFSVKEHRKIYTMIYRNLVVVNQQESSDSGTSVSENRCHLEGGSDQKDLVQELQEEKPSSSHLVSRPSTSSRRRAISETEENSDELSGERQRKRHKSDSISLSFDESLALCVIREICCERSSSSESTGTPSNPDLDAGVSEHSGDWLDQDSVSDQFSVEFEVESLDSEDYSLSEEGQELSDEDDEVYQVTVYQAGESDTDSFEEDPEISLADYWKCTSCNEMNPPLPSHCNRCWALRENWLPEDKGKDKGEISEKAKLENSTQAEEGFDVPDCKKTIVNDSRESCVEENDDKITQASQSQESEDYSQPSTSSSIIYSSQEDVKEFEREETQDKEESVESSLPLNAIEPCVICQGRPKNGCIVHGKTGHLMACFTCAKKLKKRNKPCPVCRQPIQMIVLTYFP
Beta cell apopt: blocks beta cell apoptosis; INS-1E cytokine-induced death, ATP luminescence, 48 h; percent of positive-control rescue, neutral wells zero; protection from apoptosis, % (concentration not given with the values); hit rate 0.8% among 300,000;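 active = Every replicate reaches about 75%, or at least half do and their mean reaches it too, limit read from the data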;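 note: 0% = cytokine-treated negative control wells and 100% = positive control rescue; higher means more ATP so stronger rescue from cytokine killing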
MPTP block: blocks calcium-induced mitochondrial swelling. isolated mouse mitochondria, Ca2+ swelling absorbance, 30 min. inhibition, % at 10 µM. hit rate 1.4% among 360,000;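 active = inhibition of 50% or more, scaled per plate between neutral and stimulator controls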;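 note: 0% = DMSO wells given calcium and 100% = 1 mM EGTA wells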
CSC inhib: cancer stem cell inhibition; hit rate 1.1% among 300,000; cancer stem cell-like cells viability, luminescence; inhibition, % at 7.5 µM; in the data active = inhibition above about 75%; tested in HMLE shEcad cells
Calb FLC: C. albicans growth modulation with fluconazole | C. albicans CaCi-2 (fluconazole-resistant clinical isolate) + fluconazole, Alamar Blue growth, 48 h | growth inhibition, % (test concentration not listed) | AID 1979 | hit rate 0.57% among 300,000;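 active = growth inhibition above about 58% in most replicates, limit read from the data, passing the limit was not always enough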;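 note: all wells also contain fluconazole at 8 µg/ml as a sub-toxic cotreatment; 0% = median of DMSO wells and 100% = median of geldanamycin control wells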
Mdm2 MdmX conf: confirmation of human Mdm2/MdmX interaction inhibitors. shares compounds with Mdm2-MdmX inh. Mdm2-MdmX binding, luminescent assay. inhibition, % at 8 µM. hit rate 55% among 10,000. AID 489028; in the data active = inhibition above about 40%
Full FLuc ctr: inhibits full-length luciferase, flagging false Mdm2/MdmX hits; shares compounds with Mdm2-MdmX inh; SaOS-2 full-length luciferase counterscreen, luminescence; inhibition, % at 8 µM; hit rate 77% among 6,200; AID 504607;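 active = mean inhibition at 8 µM reaching about 37%, which flags the compound as non-specific, limit read from the data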;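 note: p53-null SaOS-2 cells with luciferase driven by a doxycycline-inducible promoter; compound on cells about two nights before reading with doxycycline added after day one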
Starred values were filed as active, the others as inactive; ? = inconclusive; · = no result given. Most compounds without a hit are left out; they make up all but 4.8% or so of the library.

SMILES	Mdm2-MdmX inh	Beta cell apopt	MPTP block	CSC inhib	Calb FLC	Mdm2 MdmX conf	Full FLuc ctr
COc1ccc(Cc2nnc(SCc3ccc([N+](=O)[O-])cc3)o2)cc1	60*	-18	-1	8	13	61*	29
CC(=O)Nc1ccc(Nc2nc(-c3c(C)nc4ccccn34)cs2)cc1	66*	5	31	59	6	47*	66*
COc1cc(OC)cc(-c2c(-c3ccc(F)cc3)c3cc(-c4cnc(OC)nc4)ccc3n2C)c1	57*	1	1	4	·	54*	42*
CCOc1ccc(/C=N/NC(=O)c2[nH]ncc2Br)c(O)c1	-20	77*	1	87*	114*	·	·
Cc1ccc(-n2c(C)cc(/C=c3/sc4nc5ccccc5n4c3=O)c2C)cc1	82*	1	·	-8	11	61*	28
COC(=O)[C@@]12C[C@@H](CC(=O)N3CCN(C(=O)c4ccco4)CC3)C(=O)N(Cc3ccc4c(c3)OCO4)C1=CCC(C)(C)C2	·	·	0	·	·	·	·
CC(=O)Nc1ccc(NC(=O)c2ccc(C3SCC(=O)N3CCc3ccccc3)cc2)cc1 (stereo not drawn)	20	-1	0	-1	32	·	·
Cc1cccc(C)c1NC(=O)CN1C(=O)NC(C)(CCc2ccccc2)C1=O (stereo not drawn)	-4	0	0	-19	43	·	·
CCOc1ccccc1NC(=O)c1ccc2c(c1)C(=O)N(CC)C2=O	10	1	0	5	-7	·	·
Clc1cc(Br)ccc1OCCCNCc1ccccc1	55*	7	4	37	-7	11	·
N/C(=N\OC(=O)c1ccc(=O)n(Cc2ccc(Cl)cc2)c1)c1ccccn1	67*	0	2	1	5	34	·
CCOc1ccc(-c2cc(C(=O)NCc3ccccc3)[nH]n2)c(C)c1	·	·	2	·	·	·	·
CC(C)c1ccc(OCC(=O)NC2CC(C)(C)NC(C)(C)C2)c(Br)c1	23	1	0	1	-3	·	·
Cc1ccc(C(=O)NC2CCCCC2)cc1S(=O)(=O)N1CCCC1	0	-9	0	-2	3	·	·
COC(=O)c1[nH]c2ccc(C)cc2c1NC(=O)C(C)N1CCN(C2CCCCC2)CC1 (stereo not drawn)	53*	-5	-1	-10	-9	31	·
CN1Cc2cc(C(=O)c3cc(Cl)cc(CSc4ncccn4)c3O)cnc2NC1=O	59*	23	·	68	-7	73*	89*
COc1cc(NC(=O)C2=C(N3CCOCC3)/C(=C/c3ccc(Cl)cc3)CC2)cc(OC)c1OC	8	·	0	51	-2	·	·
COc1cc(NC(=O)CSc2ccc(-c3ccccn3)nn2)cc(OC)c1	65*	30	-2	-13	-4	59*	57*
Cc1cc(C)c(NC(=O)C2=COCCO2)c(C)c1	11	-3	0	-4	·	·	·
O=S(=O)(Nc1ccc(Br)cn1)c1ccc(Cl)s1	4	6	-1	16	·	·	·
Cc1cccc2c(C(=O)N3CCN(c4ccccc4)CC3)cc(-c3ccncc3)nc12	57*	10	-2	58	34	75*	69*
Cc1cc(C)nc(SCc2ccc(C(=O)N/N=C/c3ccc(C(=O)O)cc3)cc2)n1	4	-16	-1	-7	14	·	·
Cc1cc(C(=O)NC2CCCc3c2cnn3-c2ccc(C)c(C)c2)nc(C)n1 (stereo not drawn)	4	-14	0	26	22	·	·
CCCc1nc2ccccc2n1C(C(=O)NC(C)(C)C)C1CC1 (stereo not drawn)	·	·	1	·	·	·	·
O=C(/C=C/c1ccc(Cl)c([N+](=O)[O-])c1)Nc1cccc(NC(=O)c2ccco2)c1	53*	1	12	?	43	22	·
SMILES	Mdm2-MdmX inh	Beta cell apopt	MPTP block	CSC inhib	Calb FLC	Mdm2 MdmX conf	Full FLuc ctr
COc1cc(C(=O)Nc2ccc3c(c2)N(C(=O)CCN(C)C)c2ccccc2CC3)cc(OC)c1OC	61*	1	2	-2	-25	41*	100*
N#Cc1c(N)[nH]c(C(=O)c2ccccc2)c1-c1ccccc1Br	·	·	-2	·	·	·	·
Cc1ccc(CNC(=O)c2ccc3c(=O)n4c(-c5ccc(C)cc5)csc4nc3c2)cc1	57*	11	3	·	-12	44*	90*
CSc1ccc(CN2CCC2(C)C(=O)Nc2cccc(Oc3ccccc3)c2)cc1 (stereo not drawn)	·	·	1	·	·	·	·
CCc1ccc(C(=O)Cn2ncc(Cl)c(Cl)c2=O)cc1	96*	-11	4	-6	21	88*	51*
CCOC(=O)C(C)(C)N(Cc1ccc(C)cc1)S(=O)(=O)c1ccc(Cl)c([N+](=O)[O-])c1	96*	-11	0	-2	-1	66*	71*
CC(C)C[C@H]1CNC(=S)N1C[C@H]1CCCN1C[C@H](CC(C)C)N1C[C@H](Cc2ccc(O)cc2)N(CC2CCCCCC2)C1=S	·	·	5	·	·	·	·
O=C(NCc1ccc2c(c1)OCO2)c1n[nH]c(=O)c2ccccc12	31	2	0	·	-17	·	·
C[C@]12CC[C@H](O)CC1=CCC1C2CC[C@@]2(C)C1CC[C@@H]2NC(=O)[C@@H](N)Cc1ccccc1 (stereo partly drawn)	68*	-1	0	-6	·	23	·
O=C(N/N=C/c1ccccc1Br)c1cccc(S(=O)(=O)N2CCOCC2)c1	15	-7	-2	·	·	·	·
O=C(CSc1nc2c(oc3ccccc32)c(=O)n1CC1CCCO1)NCc1ccccc1 (stereo not drawn)	66*	13	-2	-7	14	17	·
COc1ccc(C2=NS(=O)(=O)N(C)C(C(=O)NCc3cccs3)=C2)cc1OC	15	-3	0	-1	-5	·	·
CC(=O)c1ccc2c(c1)C1C=CCC1C(c1cc3c(cc1Br)OCO3)N2 (stereo not drawn)	67*	12	2	52	-4	47*	57*
CCCN(Cc1ccc(C)cc1)C(=O)c1ccc(CNS(=O)(=O)c2ccc(C(C)=O)cc2)cc1	-15	-3	0	11	·	·	·
O=C(NC1CCCCC1)C(c1ccc(O)cc1)N(C(=O)c1cnccn1)c1cccc(F)c1 (stereo not drawn)	7	-4	0	·	-5	·	·
O=C(CN(Cc1ccco1)Cc1ccco1)Nc1cc(S(=O)(=O)N2CCCCC2)ccc1Cl	41	101*	0	·	·	·	·
COc1cc(/C=N/NS(=O)(=O)c2ccc3ccccc3c2)ccc1OCc1ccc(C(=O)O)cc1	50	2	3	12	-4	·	·
O=C(Nc1ccccc1)c1ccc(Cn2cc(C(F)(F)F)ccc2=O)cc1	14	6	0	6	23	·	·
CN1CCN(CCCNC(=O)c2ccc(/C=C3/Sc4ccccc4N(Cc4cccc(Cl)c4)C3=O)cc2)CC1	·	·	-2	·	20	·	·
CN1CCN(c2ccc([N+](=O)[O-])cc2/C=N/NC(=O)c2cccc([N+](=O)[O-])c2)CC1	51*	1	·	22	-4	-4	·
Cc1ccc2nc(-c3ccncc3)c(Nc3ccccc3)n2c1	44	-9	1	-26	?	·	·
CN1CCN(CCC=C2c3ccccc3Sc3ccc(S(=O)(=O)N(C)C)cc32)CC1	50*	-7	0	-3	·	31	·
Cc1cccc2c1cnn2C(=O)CCC(=O)NCc1ccc(F)cc1	20	-3	-2	·	5	·	·
O=C(/C=C/[C@H]1O[C@@H](n2cnc3c(NC(=O)c4ccccc4)ncnc32)[C@H](O)[C@@H]1O)NCCCN1CCCC1=O	·	·	-2	·	·	·	·
